According to PubChem BioAssay (NCATS):
Records with an inconclusive call do not appear. Entries that show only a call come without a potency. Active and inactive are the calls of the source. The call rests on the fitted dose curve; in most records, active means well fitted activation curve with a large enough effect; inconclusive means small, poorly fitted or top-dose-only effect; inactive means flat fitted curve, though single readings scatter.

experiment: Primary redox qHTS assay for identification of artifact compounds. (AID 1845223); conditions: Amplex Red/HRP redox cycling with DTT, fluorescence; series mostly up to 53.8 µM
Outline: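 Redox-cycling detection via DTT (250 uM final) oxidation coupled to Amplex Red (25 uM)/HRP (250 mU/mL) in HBSS. 15 min preincubation plus 30 min after DTT, room temperature. Ex/Em 525/598 nm; 4-parameter Hill fit against DMSO and 10 uM DA3003.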

SMILES	Potency
CCCCn1ccc(N2CCC(c3ccccc3)CC2)c(Cl)c1=O	inactive
O=C(NNc1ccccc1)c1ccncc1	inactive
COc1ccccc1NC(=O)Nc1ccc2ccccc2c1	inactive
COc1cc(O)c(C(=O)CCc2ccc(O)cc2)c(O[C@@H]2O[C@H](CO)[C@@H](O)[C@H](O)[C@H]2O)c1	inactive
CCOC(=O)c1cnn(-c2ccc(NC(=O)C(Cl)=C(Cl)Cl)cc2)c1C(F)(F)F	inactive
COc1ccc(Cl)cc1[C@@]1(F)C(=O)Nc2cc(C(F)(F)F)ccc21	inactive
CN(CCCNC(=O)c1ccc2nc3c(c(Cl)c2c1)CCCC3)Cc1ccccc1	inactive
Cc1ccc2c(Nc3ccc(Cl)cc3)nccc2c1Nc1ncccc1-c1ncnc2nc[nH]c12	inactive
O=C(Nc1ccc(F)cc1)N1CCc2ccccc2C1c1ccc(C(F)(F)F)cc1 (configuration not stated)	inactive
CC(C)(C)c1ccc(-c2nc3ccccc3[nH]2)cc1	inactive
C=C(C)C(=O)OC1[C@@H]2C(=C)C(=O)O[C@@H]2C[C@@H](C)[C@@H]2C=CC(=O)[C@@]12C (some centres not stated)	inactive
COc1ccccc1-c1cc(Nc2cccc(CS(N)(=O)=O)c2)ncn1	inactive
COc1cc2ncnc(Nc3ccc(Oc4ccccc4)cc3)c2cc1OC	inactive
CC1(C)CC23[C@@H]4CC(=O)[C@@H]2COC(=O)[C@@H]3CC[C@H]41	inactive
CCN1CCN(Cc2ccc(-c3cc4c(NC(C)c5ccccc5)ncnc4[nH]3)cc2)CC1 (configuration not stated)	inactive
CN1CCN(C(=O)c2ccc(Nc3nccc(-c4cccs4)n3)cc2Cl)CC1	inactive
Cn1cnc(-c2nccc3c(=O)[nH]c(OCCCC(F)(F)F)nc23)c1	inactive
